The values that follow come from PubChem BioAssay.

The nature of experiment [1]: resazurin metabolic signal in HepG2 cells – cell-based, resazurin fluorescence, 24 h, PK04 Diversity Set, profiling panel (AID 1172). To be noted: HepG2 viability, higher = more signal.
Experiment [2] is described as follows: budding yeast growth changes without added modifier – OD600, strain BY4716, 24 h, basal condition, primary screen (AID 1173). Conditions: S. cerevisiae BY4716 growth, OD600, 24 h; higher = more signal, called active from +8 up or from −8 down.
Experiment [3] is described as follows: viability profiling in MM1S myeloma cells – cell-based, resazurin fluorescence, basal, 24 h, PK04 Diversity Set, profiling panel (AID 1174).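 Further: MM1S multiple myeloma cell line.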 To be noted: higher = more signal, called active from +8 up or from −8 down. In general terms: The colour change of resazurin is a common sign of viable cells or microbes.
Experiment [4] has as its target Dihydroorotate dehydrogenase (quinone), mitochondrial (Plasmodium falciparum (isolate 3D7)) (UniProt Q08210). The experiment can be described thus: inhibition of P. falciparum DHODH – biochemical, C-terminal His tag, absorbance 600 nm, primary screen (AID 1175).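 Further: recombinant parasite enzyme with a five histidine tag at its C terminus.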 Conditions: PfDHODH enzyme, DCIP absorbance 600 nm; higher = more signal, called active from +8 up or from −8 down.

A short description of experiment [5]: inhibition of PAO1 biofilm formation – strain PAO1, LB-PBS medium, absorbance 600 nm, primary screen (AID 1176). Conditions: P. aeruginosa PAO1 growth/biofilm, A600, 12 h; higher = more signal.
Experiment [6] in a line: growth modulation of vineyard yeast isolate – strain RM11-1a, OD600, basal, 24 h, primary screen (AID 1177).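 Further: cultures grown under basal conditions with no added stressor.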 Conditions: S. cerevisiae RM11-1a growth, OD600, 24 h; higher = more signal, called active from +8 up or from −8 down.
Experiment [7] in a line: growth of efflux-deficient E. coli DRC39 – strain DRC39, OD650, 24 h, E. coli filamentation inducers, primary screen (AID 1178).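 Further: growth measured as culture turbidity by optical density at 650 nm.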 To be noted: E. coli DRC39 acrAB, higher = more signal, called active from +8 up or from −8 down.
Experiment [8] in a line: growth of efflux-deficient E. coli DRC39 – strain DRC39, OD650, 48 h, E. coli filamentation inducers, primary screen (AID 1179).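 Further: screen aims at cell division blockers that make cells filament.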 Conditions: E. coli DRC39 delta-acrAB growth, higher = more signal, called active from +8 up or from −8 down.
A short description of experiment [9]: viability profiling in RPMI8226 myeloma cells – cell-based, resazurin fluorescence, basal, 24 h, PK04 Diversity Set, profiling panel (AID 1180).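 Further: RPMI8826 multiple myeloma cell line at 5000 cells per well.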 To be noted: higher = more signal.
Experiment [10] concerns the target E3 ubiquitin-protein ligase XIAP (Homo sapiens) (UniProt P98170). The experiment can be described thus: small molecules binding XIAP protein – biophysical, small-molecule microarray, fluorescence 635 nm, primary screen (AID 1181).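 Further: score merges 667 nm emission and signal to noise over triplicate slides.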 Conditions: higher = more signal.
For experiment [11], the system named is XIP peptide (Xip251-270) binding. The experiment in a line: XIP fragment 251-270 binding compounds – biochemical, small-molecule microarray, fluorescence 635/667 nm, 0.1 µg/mL protein, primary screen (AID 1182). Conditions: fluorescent protein binding, 635 nm, higher = more signal, called active from +8 up or from −8 down.
The next experiment has as its system XIP peptide (Xip251-270). The experiment can be described thus: compounds binding XIP fragment 251-270 – biochemical, small-molecule microarray, fluorescence 635/667 nm, 0.5 µg/mL protein, primary screen (AID 1183). To be noted: fluorescence 635 nm, higher = more signal.
The nature of experiment [12]: blood-stage malaria parasite viability loss – strain 3D7, DAPI fluorescence, 100 nL, primary screen (AID 1184).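 Further: parasites grown inside human red blood cells in medium with human serum.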 To be noted: P. falciparum 3D7 growth, 3 d, higher = more signal.
The target of experiment [13] is Homeobox protein Hox-A13 (Mus musculus) (UniProt Q62424). The experiment can be described thus: disruptors of Hoxa13 oligonucleotide interaction – biochemical, fluorescence polarization, labeled oligonucleotide, primary screen (AID 1185). To be noted: Hoxa13:DNA binding, 15 min, higher = more signal, called active from +8 up or from −8 down.
Experiment [14] is described as follows: blockers of DNA damage checkpoint Chk1 activation – imaging, HeLa, hydroxyurea, phospho-Chk1 antibody, percent positive cells, primary screen (AID 1186). To be noted: hydroxyurea-induced phospho-Chk1 immunofluorescence imaging, higher = more signal.
A short description of experiment [15]: blockers of DNA damage checkpoint Chk1 activation – imaging, HeLa, hydroxyurea, phospho-Chk1 nuclear intensity, primary screen (AID 1187). To be noted: hydroxyurea-induced phospho-Chk1 immunofluorescence imaging, higher = more signal.

SMILES strings stand for the structures. Activity calls are given as the source filed them. Unless noted, how the calls were made is not given here.

Homeobox protein Hox-A13 (Mus musculus), sequence (Q62424 whole entry, looked up): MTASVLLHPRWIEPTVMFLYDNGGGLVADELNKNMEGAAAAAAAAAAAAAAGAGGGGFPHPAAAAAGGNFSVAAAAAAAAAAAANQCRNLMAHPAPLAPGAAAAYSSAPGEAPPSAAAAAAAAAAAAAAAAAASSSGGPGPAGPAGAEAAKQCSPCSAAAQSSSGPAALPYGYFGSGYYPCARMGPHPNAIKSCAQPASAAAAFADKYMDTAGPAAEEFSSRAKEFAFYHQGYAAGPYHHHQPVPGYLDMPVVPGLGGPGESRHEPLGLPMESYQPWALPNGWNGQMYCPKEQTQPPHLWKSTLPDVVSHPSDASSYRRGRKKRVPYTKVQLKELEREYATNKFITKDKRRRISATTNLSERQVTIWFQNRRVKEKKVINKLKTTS
E3 ubiquitin-protein ligase XIAP (Homo sapiens), sequence (P98170 whole entry, looked up, the tested form may be a part): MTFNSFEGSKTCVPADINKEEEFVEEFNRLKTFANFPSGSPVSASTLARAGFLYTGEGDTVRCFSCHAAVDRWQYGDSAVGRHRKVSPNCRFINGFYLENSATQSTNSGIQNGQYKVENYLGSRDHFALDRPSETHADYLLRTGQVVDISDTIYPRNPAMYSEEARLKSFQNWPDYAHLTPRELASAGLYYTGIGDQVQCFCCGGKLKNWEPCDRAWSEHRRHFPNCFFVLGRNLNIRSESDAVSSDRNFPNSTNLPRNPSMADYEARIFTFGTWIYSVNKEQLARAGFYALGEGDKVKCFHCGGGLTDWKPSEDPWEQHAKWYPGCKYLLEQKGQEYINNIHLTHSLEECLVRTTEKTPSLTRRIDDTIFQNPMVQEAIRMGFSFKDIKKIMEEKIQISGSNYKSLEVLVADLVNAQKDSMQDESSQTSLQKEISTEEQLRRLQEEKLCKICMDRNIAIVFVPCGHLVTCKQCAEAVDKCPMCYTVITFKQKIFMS
Dihydroorotate dehydrogenase (quinone), mitochondrial (Plasmodium falciparum (isolate 3D7)), sequence (Q08210 whole entry, looked up): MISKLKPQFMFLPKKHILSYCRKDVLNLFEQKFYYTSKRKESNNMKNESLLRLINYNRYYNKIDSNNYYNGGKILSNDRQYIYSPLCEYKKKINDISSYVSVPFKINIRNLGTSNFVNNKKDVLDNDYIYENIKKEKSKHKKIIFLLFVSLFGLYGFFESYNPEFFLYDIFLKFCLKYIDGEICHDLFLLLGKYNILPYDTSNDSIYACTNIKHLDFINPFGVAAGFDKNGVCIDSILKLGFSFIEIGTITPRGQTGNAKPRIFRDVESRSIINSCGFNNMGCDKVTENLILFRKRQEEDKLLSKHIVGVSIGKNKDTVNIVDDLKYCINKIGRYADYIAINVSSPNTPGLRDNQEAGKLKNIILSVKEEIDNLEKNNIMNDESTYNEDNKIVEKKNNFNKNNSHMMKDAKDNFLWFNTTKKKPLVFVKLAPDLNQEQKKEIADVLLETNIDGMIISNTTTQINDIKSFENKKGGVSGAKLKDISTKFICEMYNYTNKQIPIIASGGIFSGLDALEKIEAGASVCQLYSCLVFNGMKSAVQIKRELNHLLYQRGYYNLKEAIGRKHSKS

Regarding `O=C1O[C@@H](c2ccccc2)[C@@H](c2ccccc2)N2[C@@H](c3ccccc3OCCO)[C@]3(C(=O)Nc4ccc(C#CCCO)cc43)[C@@H](C(=O)Nc3nc4ccccc4s3)[C@H]12`, the z-score was -0.0116 in experiment [1]; 0.282 (inactive) in experiment [2]; -0.095 (inactive) in experiment [3]; 0.986 (inactive) in [5]; 2.39 (inactive) in experiment [6]; -0.233 (inactive) in [7]. Further, the z-score in experiment [8] is 0.695 (inactive); in [9], -0.226; in experiment [12], -2.14; in [13] it was -2.2 (inactive); in [14], -0.0607 (inactive); in [15], 0.0274 (inactive). Moreover, the composite z-score was -0.176 (inactive) in experiment [4], -0.145 in experiment [10], 0.767 (inactive) in experiment [11] and 0.698 with XIP peptide (Xip251-270).
In the case of `C=C(C(=O)CC[C@H](OC(C)=O)c1cccc(OCCO)c1)C(C)C`, the z-score in experiment [1] is -1.23; in [2], -0.105 (inactive); in experiment [3], -0.748 (inactive); in [5], -0.411 (inactive); in experiment [6] it was 0.0297 (inactive); in experiment [7] it was -1.04 (inactive). Besides, the z-score in experiment [8] was -0.86 (inactive); in [9], -0.559; in [12], -1.96; in experiment [13], -4.74 (inactive); in experiment [14], 0.885 (inactive); in experiment [15] it was 0.41 (inactive). Besides, the composite z-score in [4] is -0.781 (inactive); in experiment [10] it was 0.0454; in experiment [11] it was -0.252 (inactive); in the experiment with XIP peptide (Xip251-270), 0.565.
Take `O=C1OCC=C[C@H]2OC34C=CCN(Cn5nnc6ccccc65)C(=O)[C@H]3N(CCCCCCO)C(=O)[C@@H]4[C@@H]12` (some centres undefined): the z-score in experiment [1] was -0.214; in experiment [2] it was -0.344 (inactive); in experiment [3], 0.0473 (inactive); in [5] it was 0.481 (inactive); in experiment [6], -0.91 (inactive); in experiment [7], 0.239 (inactive). For the same molecule, the z-score in experiment [8] was 0.163 (inactive); in experiment [9] it was -0.134; in [12] it was -0.508; in [13], -4.69 (inactive); in experiment [14] it was 0.197 (inactive); in experiment [15], 0.521 (inactive). Besides, the composite z-score was -1.32 (inactive) in [4], 0.233 in [10], -0.231 (inactive) in experiment [11] and -0.714 in the experiment with XIP peptide (Xip251-270).
With `C=CCOC(=O)[C@@H]1[C@H]2C(=O)O[C@H](c3ccccc3)[C@H](c3ccccc3)N2[C@H](c2ccc(OCCOC(=O)[C@H]3C[C@H]4C(=O)N[C@@H](CC(C)C)C(=O)N4[C@H]3c3ccc(O)cc3)cc2)[C@@]12C(=O)Nc1ccc(I)cc12`, the z-score in experiment [1] was 0.206; in experiment [2], 1.26 (inactive); in experiment [3], 0.219 (inactive); in experiment [5], 2.44 (inactive); in [6] it was 1.6 (inactive); in [7] it was 0.869 (inactive). Besides, the z-score in experiment [8] was 1.2 (inactive); in [9], 0.597; in experiment [12], -1.79; in experiment [13] it was 0.981 (inactive); in [14], -0.25 (inactive); in experiment [15], -0.115 (inactive). For the same molecule, the composite z-score in [4] is 0.106 (inactive); in experiment [10] it was 0.0819; in [11], 0.234 (inactive); with XIP peptide (Xip251-270) it was 0.828.
Take `C=CC[C@@H](OC(=O)Nc1ccc(OC)cc1)c1ccc(OCCO)cc1`: the z-score was -0.197 in [1]; -3.85 (inactive) in experiment [2]; -0.561 (inactive) in [3]; 0.438 (inactive) in experiment [5]; -0.373 (inactive) in experiment [6]; 0.411 (inactive) in experiment [7]. The z-score in experiment [8] was -0.103 (inactive); in experiment [9] it was -0.365; in experiment [12], 0.663; in experiment [13], -5.86 (inactive); in [14] it was -0.867 (inactive); in [15], -0.431 (inactive). For the same molecule, the composite z-score is 0.251 (inactive) in experiment [4], 0.206 in experiment [10], 0.456 (inactive) in experiment [11] and -0.543 in the experiment on XIP peptide (Xip251-270).
Regarding `CC(C)C(O)C1C=CC2C(=O)N(C)C(=O)C2N1N(c1ccccc1)c1ccccc1` (centres undefined), the z-score was 0.207 in [1]; 0.72 (inactive) in experiment [2]; -1.62 (inactive) in experiment [3]; 0.186 (inactive) in experiment [5]; 0.879 (inactive) in experiment [6]; -0.841 (inactive) in experiment [7]. For the same molecule, the z-score is 0.195 (inactive) in experiment [8]; -0.583 in experiment [9]; 0.0202 in experiment [12]; -4.48 (inactive) in [13]; 0.307 (inactive) in [14]; 0.0802 (inactive) in [15]. In addition, the composite z-score in [4] was 0.85 (inactive); in experiment [10] it was 0.23; in [11] it was 0.618 (inactive); in the experiment with XIP peptide (Xip251-270), 0.123.
Regarding `Cc1c(NC(=O)/C(C#N)=C/C=C/c2ccccc2[N+](=O)[O-])c(=O)n(-c2ccccc2)n1C`, the z-score in experiment [1] was -1.25; in experiment [2], -0.0708 (inactive); in experiment [3], -0.729 (inactive); in [5], -0.6 (inactive); in experiment [6], -0.061 (inactive); in experiment [7], 1.06 (inactive). Besides, the z-score in experiment [8] was -0.241 (inactive); in experiment [9], -1.73; in experiment [12], -0.758; in [13] it was -3.54 (inactive); in [14], 0.432 (inactive); in experiment [15] it was 0.721 (inactive). The composite z-score in [4] is 0.512 (inactive); in experiment [10], -0.0172; in [11], 4.09 (inactive); with XIP peptide (Xip251-270), 0.552.
`[N-]=[N+]=Nc1ccccc1C[C@]1(C(=O)NCc2ccccc2)N=C(c2ccc(OCCCO)cc2)O[C@H]1c1ccccc1`: the z-score in experiment [1] was -0.328; in experiment [2] it was 1.41 (inactive); in [3], -1.73 (inactive); in experiment [5] it was 0.811 (inactive); in [6], 3.08 (inactive); in experiment [7], 0.515 (inactive). For the same molecule, the z-score was -0.0745 (inactive) in [8]; -1.84 in [9]; -2.07 in experiment [12]; -0.801 (inactive) in experiment [13]; 0.0726 (inactive) in experiment [14]; 0.176 (inactive) in [15]. The composite z-score in experiment [4] was 1.18 (inactive); in experiment [10] it was 0.0378; in experiment [11], 0.222 (inactive); in the experiment on XIP peptide (Xip251-270), 0.813.
For `COc1c(C)cc(-c2cc3c(c(Cc4ccccc4)n2)[Si](C(C)C)(C(C)C)OC3)cc1C`, the z-score is -0.683 in [1]; 1.06 (inactive) in [2]; -0.533 (inactive) in experiment [3]; 0.055 (inactive) in experiment [5]; 0.576 (inactive) in [6]; -0.363 (inactive) in experiment [7]. Also, the z-score is -0.779 (inactive) in [8]; -0.661 in experiment [9]; -2.74 in experiment [12]; 0.472 (inactive) in [13]; -0.142 (inactive) in experiment [14]; 0.135 (inactive) in experiment [15]. Besides, the composite z-score was -0.0592 (inactive) in experiment [4], -0.138 in [10], -0.337 (inactive) in experiment [11] and -0.0392 in the experiment with XIP peptide (Xip251-270).
